Drawing on PubChem BioAssay AID493012 (Sanford-Burnham Center for Chemical Genomics, 2011), this text covers inhibition for 60 compounds.

Screen size: about 330,000 compounds; about 930 (0.28%) were called active. The sample as a whole holds a higher share of actives than the screen did. Unmarked numbers belong to inactive results.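 The calls were made as follows: active = inhibition of at least 40% at 20 µM, with no more than 30% in the related APOBEC3A deaminase screen; inactive = the rest.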

The inhibition is the relative decrease from the control value, in per cent.

DNA dC->dU-editing enzyme APOBEC-3G (Homo sapiens), sequence (Q9HC16 whole entry, looked up): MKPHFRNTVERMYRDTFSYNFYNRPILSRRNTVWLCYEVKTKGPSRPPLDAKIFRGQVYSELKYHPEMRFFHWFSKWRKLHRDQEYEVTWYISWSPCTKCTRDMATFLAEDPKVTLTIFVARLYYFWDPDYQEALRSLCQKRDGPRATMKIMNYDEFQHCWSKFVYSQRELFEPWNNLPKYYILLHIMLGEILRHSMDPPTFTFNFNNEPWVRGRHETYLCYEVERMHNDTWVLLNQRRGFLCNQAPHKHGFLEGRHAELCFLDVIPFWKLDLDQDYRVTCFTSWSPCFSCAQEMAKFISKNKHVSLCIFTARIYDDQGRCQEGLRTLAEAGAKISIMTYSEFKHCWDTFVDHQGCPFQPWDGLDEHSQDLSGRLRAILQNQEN

The assay concerns the target DNA dC->dU-editing enzyme APOBEC-3G (Homo sapiens) (UniProt Q9HC16). Nature of the assay: inhibition of human A3G ssDNA deamination – biochemical, fluorescence, single-stranded DNA substrate, uHTS, primary screen (AID 493012).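 Also: plate controls were DMSO wells with A3G for no effect and wells lacking A3G enzyme for full effect.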 Particulars: recombinant A3G, ssDNA deamination FAM/TAMRA fluorescence; at 20 µM; stronger effect = higher value.
As for `S=c1[nH]nc(-c2ccco2)n1/N=C/c1ccccc1`, the inhibition is 44.3% (active).

As to `O=c1[nH]c(=S)[nH]c2[nH]c(=S)[nH]c12`, the inhibition was 93.2%.

Take `CCOc1ccc(CCNC(=O)COC(=O)c2c(OC)cccc2OC)cc1OCC`: the inhibition is -6.63%.

`O=C(Cn1cnc2cc([N+](=O)[O-])ccc2c1=O)NC(=O)NCc1ccccc1`: the inhibition is -6%.

As to `CCN(CC)C(=O)CSC(Nc1cccc(F)c1)=C(C#N)C#N`, the inhibition was -2.9%.

`CCn1cc(C(=O)N2CC(C)CC(C)C2)c(=O)c2cc(S(=O)(=O)N3CCCC3)ccc21` (stereo not given): the inhibition is -1.06%.

Consider `O=C1CC(Sc2ncn[nH]2)C(=O)N1c1ccccc1` (stereo not given), for which the inhibition was 41.6% (active).

Take `COCCN1C(=O)C(=O)/C(=C(/O)c2ccc(S(=O)(=O)N3CCOCC3)cc2)C1c1ccc(OC)c(OC)c1` (stereo not given): the inhibition was -5.33%.

`Cn1cccc1C(=O)NC(=O)COC(=O)Cc1coc2ccc3ccccc3c12`: the inhibition was -8.11%.

Regarding `CCOc1ccc(NC(=O)Nc2cc(C)on2)cc1`, the inhibition is 65.3% (active).

Regarding `O=C(CN1CCCCC1)Nc1ccccc1C(=O)NC1CC1`, the inhibition was -5.07%.

As to `CCC(C)NC(=O)C1c2ccccc2Oc2ccccc21` (stereo not given), the inhibition is -4.18%.

For the compound `Cc1ccc(NC(=O)C2CCN(S(=O)(=O)c3ccc4c(c3)NC(=O)CO4)CC2)cc1C`, the inhibition is -9.26%.

In the case of `CC(C)CCNC(=O)C1CCC(CNc2c(N3CCC(C)CC3)c(=O)c2=O)CC1` (stereo not given), the inhibition was -1.82%.

For `CCOC(=O)C1=C(N)N2C(=O)C(C)SC2=C(C(=O)OCC)C1c1cc(OC)c(OC)c(OC)c1` (stereo not given), the inhibition is -2.88%.

For the compound `CCCc1nc2scc(-c3ccc(C)cc3)c2c(=O)n1N`, the inhibition is -7.79%.

For `COc1ccc(/C=N/n2nnnc2N)cc1OC`, the inhibition was -3.77%.

Regarding `CC(C)(C)C(=O)c1cnc(Nc2ccccc2)s1`, the inhibition was 17.8%.

Regarding `Cc1ccc(-n2c(N)c(C(=O)N3CCOCC3)sc2=S)c(C)c1`, the inhibition was 10.5%.

For the compound `O=C1C=CC(=O)N1c1ccc(N2CCCCC2)cc1`, the inhibition is 56.8% (active).

Consider `S=c1[nH]nc(-c2cc(-c3ccccc3)n[nH]2)n1/N=C/c1c2ccccc2cc2ccccc12`, for which the inhibition is 43.4% (active).

On to `COc1cccc(CN2CCN(Cc3ccc4cccc(F)c4n3)CC2CCO)c1` (stereo not given), for which the inhibition was -9.71%.

For `Cc1noc(C)c1CSc1nc2cc(S(=O)(=O)N3CCOCC3)ccc2o1`, the inhibition was 45.8% (active).

In the case of `CC(=O)N1C(=O)/C(=C2\SC(=S)N(NC(=O)c3ccc(O)cc3)C2=O)c2ccccc21`, the inhibition is 1.88%.

As for `COc1ccc(OC)c(-n2c(-c3ccn[nH]3)n[nH]c2=S)c1`, the inhibition was 6.84%.

In the case of `CCOC(=O)NC(=O)C(=CNc1cccc(OC)c1)C(=O)NC(=O)OCC`, the inhibition was -5.67%.

Consider `Cc1cccc(-n2c(N)c(C(=O)N3CCN(C)CC3)sc2=S)c1`, for which the inhibition is 62.1% (active).

Regarding `S=c1[nH]nc(-c2cccs2)n1/N=C/c1cccs1`, the inhibition was 27.3%.

With `COc1cccc(C(=O)CC(=O)C(=O)Nc2ccc([N+](=O)[O-])cc2C)c1`, the inhibition was 51.3% (active).

Turning to `Brc1ccc(C2CC(c3ccccc3)=Nc3ccccc3N2)cc1` (stereo not given), the inhibition was -3.13%.

For `O=c1[nH]c(CN2CCN(S(=O)(=O)c3ccc4c(c3)OCCO4)CC2)nc2sc3c(c12)CCCC3`, the inhibition is -9.39%.

`COCCn1c(CN2CCC(Cc3ccccc3)CC2)nc2c1c(=O)n(C)c(=O)n2C`: the inhibition is -4.86%.

Consider `Cc1nnc(SCC(=O)NNC(=O)c2ccc(Cl)cc2)n1CC1CCCO1` (stereo not given), for which the inhibition is -0.693%.

Turning to `O=c1c2ccccc2oc2nc(C3CCCCC3)n(Cc3ccco3)c(=O)c12`, the inhibition was -6.57%.

`COc1ccc(Cn2c(=O)sc3ccccc32)cc1OC`: the inhibition was -9.67%.

On to `O=c1[nH]c2ccccc2n2c(-c3ccccc3)nnc12`, for which the inhibition is 83.4% (active).

Turning to `CC(C)(C)c1nnc(NC(=O)C2c3ccccc3Oc3ccccc32)s1`, the inhibition is 53.3% (active).

For `CCc1nnc(NC(=O)C2CCN(C(=O)c3ccccc3C)CC2)s1`, the inhibition was -4.15%.

With `COc1cccc(NC(=O)CN(C)C(=O)CSCc2nc3scc(-c4cccs4)c3c(=O)[nH]2)c1`, the inhibition was -7.77%.

Turning to `COc1ccc(C)cc1NC(=O)CCS(=O)(=O)c1cccc2nonc12`, the inhibition was -1.32%.

As for `CCC(C)(C)NC(=O)c1cc([N+](=O)[O-])ccc1N1CCCCC1`, the inhibition was -0.515%.

Consider `CCOc1ccc(C(=O)Nc2ccc(S(=O)(=O)Nc3cc(C)on3)cc2)cc1`, for which the inhibition was -9.24%.

As for `O=C(COC(=O)c1ncc(Cl)c(Cl)c1Cl)NC1CCS(=O)(=O)C1` (stereo not given), the inhibition was -7.97%.

For `CC1(C)C[C@H]2C3=CCC4[C@@]5(C)CC[C@H](O)[C@](C)(CO)C5CC[C@@]4(C)[C@]3(C)C[C@@H](O)[C@@]2(CO)[C@@H](O)[C@@H]1O` (stereo not given in full), the inhibition was -1.86%.

As for `CCOC(=O)C1=C(C)Nc2sc(C(=O)c3ccc(Br)cc3)c(N)c2C1c1ccc(C(=O)OC)cc1` (stereo not given), the inhibition was -6.26%.

As to `CC(C)C1Nc2c(C(=O)O)cccc2C(Nc2ccccc2C(=O)O)C1(C)C` (stereo not given), the inhibition was 3.35%.

For `CCc1cccc(NC(=O)C2CCCN(S(=O)(=O)c3ccc4[nH]c(=O)ccc4c3)C2)c1` (stereo not given), the inhibition was -3.15%.

On to `COC(=O)c1sccc1NC(=O)CC1C(=O)NCCN1C(=O)Nc1ccc(F)cc1F` (stereo not given), for which the inhibition is -4.83%.

Regarding `O=C(CN1CCN(C2CCS(=O)(=O)C2)CC1)N1N=C(c2ccc(Cl)cc2)CC1c1ccco1` (stereo not given), the inhibition is -3.9%.

Turning to `CCOC(=O)c1cnc(Nc2nc3ccccc3o2)nc1CSC(=S)N1CCCCC1`, the inhibition was -3.98%.

As to `Cc1nc(Cl)c(C#N)c2c1CCCC2`, the inhibition is -4.63%.

Consider `COc1ccc(/C=N/NC(=O)C(C)N(c2ccc(OC)cc2)S(C)(=O)=O)cc1` (stereo not given), for which the inhibition is -4.56%.

As for `O=[N+]([O-])c1ccccc1/C=N/n1c(COc2ccccc2)n[nH]c1=S`, the inhibition was 34.8%.

Take `COc1ccc(NC(=O)c2oc3ccc(S(=O)(=O)N4CCOCC4)cc3c2C)cc1`: the inhibition was -7.26%.

Consider `Cc1occc1-c1nnc(SCC(=O)NC2(C#N)CCCC2)n1C`, for which the inhibition was -13.5%.

In the case of `COc1ccc(CNC(=O)C2CCN(C(=O)c3ccco3)CC2)cc1`, the inhibition was -11.5%.

As to `COC(=O)c1c(C)[nH]c(C)c1-c1ccc([N+](=O)[O-])cc1`, the inhibition was -8.28%.

Regarding `CCC(=O)Nc1ccccc1C(=O)N1CCN(Cc2ccccc2)CC1`, the inhibition was -6.48%.

Turning to `Cc1ccnc(-n2sc3ccccc3c2=O)n1`, the inhibition is 87% (active).

Regarding `CC(CN1CCCCC1)OC(=O)c1ccccc1Cl` (stereo not given), the inhibition was -6.81%.
